# Assay results taken from PubChem BioAssay (NCATS).
# Results filed as inconclusive are left out. Active and inactive are the calls of the source. The call rests on the fitted dose curve; in most records, active means well fitted inhibition curve with a large enough effect; inconclusive means small, poorly fitted or top-dose-only effect; inactive means flat fitted curve, though single readings scatter.
# Test system: CP262
# Assay: qHTS profiling for inhibitors of Plasmodium falciparum proliferation (AID 504749);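 further: 0% = DMSO vehicle and full inhibition = artemisinin control; nearly all actives have a fitted effect of over 60% in size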
# Conditions: P. falciparum in erythrocytes, SYBR Green DNA, 72 h; series mostly up to 28.7 µM; activity, negative = inhibition: at the top concentration
# Summary of the method: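 Quantitative HTS: compounds pinned into medium, infected erythrocytes added (0.3% parasitemia, 2.5% hematocrit), 72 h culture at 37 C under 5% CO2. Saponin/Triton lysis with SYBR Green I, overnight RT, then fluorescence read.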
row,Structure (SMILES),"activity, negative = inhibition"
1,CCCOC(=O)c1ccccc1O,-0.692% (inactive)
2,COc1cc2c(cc1OC)[C@@H](Cc1cc(OC)c(OC)c(OC)c1)[N+](C)(CCCOC(=O)CC/C=C/CCC(=O)OCCC[N+]1(C)CCc3cc(OC)c(OC)cc3[C@H]1Cc1cc(OC)c(OC)c(OC)c1)CC2 (some centres undefined),-1.23% (inactive)
3,OC[C@H]1O[C@@](CO)(O[C@H]2O[C@H](CO)[C@@H](O)[C@H](O)[C@H]2O)[C@@H](O)[C@@H]1O,0% (inactive)
4,CCC(Cc1c(I)cc(I)c(O)c1I)C(=O)O (centres undefined),1.17% (inactive)
5,Nc1ncnc2c1ncn2CCOCP(=O)(O)O,0% (inactive)
6,O=C(O)CCC/C=C\C[C@@H]1[C@@H](/C=C/[C@@H](O)COc2cccc(Cl)c2)[C@H](O)C[C@@H]1O,3.27% (inactive)
7,N=C(N)n1cccn1,-4.5% (inactive)
8,CCSc1ccc2c(c1)N(CCCN1CCN(C)CC1)c1ccccc1S2,-0.131% [at 12.8 µM] (inactive)
9,CC(C)c1nc(N(C)S(C)(=O)=O)nc(-c2ccc(F)cc2)c1/C=C/C(O)CC(O)CC(=O)O (centres undefined),-0.986% (inactive)
10,CCOC(C)OCC,13.1% (inactive)
11,NCCN,-4.01% (inactive)
12,CC(CC=O)CCCC(C)(C)O (centres undefined),7.11% (inactive)
13,CC(C)(COP(=O)(O)OP(=O)(O)OC[C@H]1O[C@@H](n2cnc3c(N)ncnc32)[C@H](O)[C@@H]1OP(=O)(O)O)C(O)C(=O)NCCC(=O)NCCS (some centres undefined),-0.924% (inactive)
14,O=C1c2ccccc2CN2C(=O)c3ccccc3CN12,-1.86% (inactive)
15,O=C1c2ccccc2C(=O)C1c1ccc(F)cc1,-0.492% (inactive)
16,CNC(=O)C[C@@H](N)C(=O)N[C@@H](C(=O)N[C@@H]1C(=O)N2[C@@H]1SC(C)(C)[C@@H]2C(=O)O)c1ccc(O)cc1,1.99% (inactive)
17,CCCCCc1ccc(C)cc1O,-1.44% (inactive)
18,C=CC(C)(O)CC/C=C(\C)CCC=C(C)C (centres undefined),-1.18% (inactive)
19,Cc1ccc(S(=O)(=O)NCl)cc1,0% (inactive)
20,CN1c2c(nc(N)[nH]c2=O)NCC1CNc1ccc(C(=O)NC(CCC(=O)O)C(=O)O)cc1 (centres undefined),4.56% (inactive)

row,Structure (SMILES),"activity, negative = inhibition"
1,NC(=O)[C@@H]1CCCN1C(=O)[C@H](Cc1cnc[nH]1)NC(=O)[C@@H]1CCC(=O)N1,-2.85% (inactive)
2,CN(C)CCOc1ccc(/C(=C(/CCCl)c2ccccc2)c2ccccc2)cc1,2.08% (inactive)
3,CC1(O)CCC(C(C)(C)O)CC1 (centres undefined),0.615% (inactive)
4,COc1ccccc1N1CCN(CCCC(=O)c2ccc(F)cc2)CC1,-2.64% (inactive)
5,CC(C)[C@@H](N)C(=O)O,4.88% (inactive)
6,CN(C)c1ccc(C(=C2C=CC(=[N+](C)C)C=C2)c2c(O)c(S(=O)(=O)[O-])cc3cc(S(=O)(=O)O)ccc23)cc1,-0.851% (inactive)
7,COc1cc(S(C)=O)ccc1-c1nc2ncccc2[nH]1 (centres undefined),0% (inactive)
8,Oc1cc(O)cc(O)c1,14.7% (inactive)
9,N[C@H](CC(=O)O)C(=O)O,13.8% (inactive)
10,C/C=C/C=C/C(=O)O,20% (inactive)
11,C=C(C)C1CC=C(C)CC1 (centres undefined),7.37% (inactive)
12,Nc1ncnc2c1ncn2[C@H]1CC[C@@H](CO)O1,-1.73% (inactive)
13,NCC[C@H](O)C(=O)N[C@@H]1C[C@H](N)[C@@H](O[C@H]2O[C@H](CN)CC[C@H]2N)[C@H](O)[C@H]1O[C@H]1O[C@H](CO)[C@@H](O)[C@H](N)[C@H]1O,-1.27% (inactive)
14,[O]=[Bi][O]C(=O)[O][Bi]=[O],-7.02% (inactive)
15,Cc1c(Cl)cccc1Nc1ncccc1C(=O)O,0.633% (inactive)
16,CC1(C)S[C@@H]2[C@H](NC(=O)C3(N)CCCCC3)C(=O)N2[C@H]1C(=O)O,4.69% (inactive)
17,CCCCCCCCCCCC(=O)OCC(O)CO (centres undefined),1.62% (inactive)
18,COc1ccc(C(=O)c2ccc(C)cc2)c(O)c1,17.1% (inactive)
19,O=C1NCCN1c1ncc([N+](=O)[O-])s1,0% [at 12.8 µM] (inactive)
